Where “and” joins values, the source holds several entries; their conditions need not be identical. Equal values may be shown once. Inconclusive results are not listed. Calls of active or inactive are those of the source. Calls come from the whole dose curve.
Experiment: qHTS Assay for Lipid Storage Modulators (AID 1519); for activity change, negative = inhibition: % is set by controls: 0 for no effect and ±100 for the full control effect
Details: Drosophila S3 cells, BODIPY lipid droplet/cell ratio, laser cytometry, cells loaded with oleic acid
Description: NIH Molecular Libraries Probe Production Centers Network [MLPCN]
NIH Chemical Genomics Center [NCGC]
Assay Submitter (PI): Beller, Mathias; Max-Planck-Institut fur Biophysikalische Chemie
NCGC Assay Overview: Storing lipids as a reservoir for energy or the anabolism of elementary metabolites is a common feature of probably all cells and is conserved from bacteria to humans. The universal cellular lipid storage organelle is the so-called lipid storage droplet (LD). Although ubiquitous, LDs share a simple structure composed of a hydrophobic core that harbors the storage lipids, which is shielded by a droplet-specific phospholipid monolayer to which proteins are attached. The current model of LD biogenesis involves an incorporation of the lipid core into the membrane leaflets of the endoplasmic reticulum (ER) followed by a subsequent budding-like maturation of a LD, which ultimately pinches off. Once released, LD volume can increase by localized lipogenesis or fusion of existing droplets. Storage lipids are re-mobilized enzymatically by lipase activity. Lipase regulation in the adipocyte is heavily studied and involves multiple components including catecholamine signaling, the LD-associated proteins Perilipin and comparative gene identification-58 (CGI-58) and at least two lipases named hormone sensitive lipase (HSL) and adipocyte triglyceride lipase (ATGL). LD regulation outside of the adipocyte is poorly understood and only few components are known. However, there is an urgent need to learn more about ectopic fat depots as mislocalized storage of lipids, for example in the liver or muscle, is an eminent health problem associated with insulin resistance or the metabolic syndrome. We developed a laser-scanning cytometer assay to enable 1,536-well screening and combined the results of the small molecules screen with an RNAi database based on lipid storage.
NCGC Assay Protocol Summary:
We dispensed 4 uL of cells at 1.25 x 10^6 cells/mL into LoBase Aurora COC 1,536-well plates (black walled, clear bottom) with a bottle-valve solenoid-based dispenser (Aurora) to obtain 5,000 cells/well. Triacsin C (Sigma-Aldrich T-4540), an inhibitor of long-chain fatty acyl CoA synthetase that blocks synthesis of triglycerides, was used as a positive control for lipid under-storage. A total of 23 nL of compound solution of different concentrations were transferred to the assay plates using a Kalypsys pin tool equipped with a 1,536-pin array containing 10-nL slotted pins (FP1S10, 0.457-mm diameter, 50.8 mm long; V&P Scientific). One microliter of oleic acid (400 uM) was added, and the plate was lidded with stainless steel rubber gasket lined lids containing pinholes. […] Fluorescence was detected by excitation of the fluorophores with a 488-nm laser on an Acumen Explorer (TTP Lab Tech). The total intensity in channel 1 (500-530 nm) reflected lipid droplet accumulation. […] The ratio of the total intensity in PMT channel 1 over total intensity of channel 3 was also calculated. Percent activity was computed relative to an internal control (100% inhibited lipid droplet deposition due to the presence of 20 uM Triacsin C), which was added to 32 wells/plate.

[1] = measured here: cell count channel max response
[2] = measured here: lipid channel max response

Structure (SMILES) | activity change, negative = inhibition (at 25.7 µM (top of the series)) | activity change, negative = inhibition (at 57.5 µM (top of the series)) | max response [1] | max response [2]
CN/C(=C\[N+](=O)[O-])NCCSCc1ccc(CN(C)C)o1 | -0.0815% (inactive) | 4.77% (inactive) and 9.42% (inactive) | 4.03% and -18.5% and 18.2% | 2.82% and -19.9% and 33.3%
Nc1nc(N)c2nc(-c3ccccc3)c(N)nc2n1 | -0.107% (inactive) | -0.933% (inactive) | -4.41% and -12.1% | -2.65% and -13.5%
CCn1cc(C(=O)O)c(=O)c2cc3c(cc21)OCO3 | -1.05% (inactive) | 2.77% (inactive) | 12% and 70.6% | 10.4% and 75.7%
CC(=O)Oc1cc(C(C)C)c(OCCN(C)C)cc1C | -0.785% (inactive) |  | -9.94% | -5.49%
CC(C)NCC(O)c1cc(O)cc(O)c1 (configuration not stated) |  | 10.7% (inactive) and 0.0278% (inactive) | 8.74% and -21.1% | 23% and -23.1%
Cc1nc2sccn2c(=O)c1CCN1CCC(=C(c2ccc(F)cc2)c2ccc(F)cc2)CC1 |  | -1.04% (inactive) | 26.4% | 25.6%
Nc1c2c(nc3ccccc13)CCCC2O (configuration not stated) |  | 0.679% (inactive) and 0.738% (inactive) | 14.7% and -14.6% | 13.3% and -15.3%
O=c1[nH]c(=O)n([C@H]2C[C@H](O)[C@@H](CO)O2)cc1Br |  | -1.72% (inactive) and -8.79% (inactive) | 5.46% and -18.7% | 1.8% and -25.8%
CO[C@@]1(NC(=O)CSCC#N)C(=O)N2C(C(=O)O)=C(CSc3nnnn3C)CS[C@@H]21 |  | 0.161% (inactive) | -28.1% | -28.4%
CN=C(NC#N)NCCSCc1nc[nH]c1C |  | 0.49% (inactive) and 5% (inactive) | 19.1% and 8.99% | 19.5% and 21.3%
Fc1ccc(C(c2ccc(F)cc2)N2CCN(C/C=C/c3ccccc3)CC2)cc1 |  | -1.34% (inactive) | 15.3% | 15.1%
CC(C(=O)O)c1ccc(CC2CCCC2=O)cc1 (configuration not stated) |  | -1.18% (inactive) | -27.7% | -27%
c1ccc2c(c1)CCCC2C1=NCCN1 (configuration not stated) |  | 9.7% (inactive) and 1.83% (inactive) | 6.5% and -25.5% | 18.8% and -24.9%

Reference: PubChem BioAssay (NCATS)
